# From PubChem BioAssay (NCI)
# About 83,000 compounds went through this panel and 20% of them were active in at least one assay; those are over-represented in the sample as a whole.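 Results are percent growth after 48 hours of single-concentration exposure. 100 means growth as in untreated cells, lower positive values show inhibition; negative values down to -100 show cell death.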 A number with no mark means an inactive call. Active and inactive are the calls of the source. Rule for the calls: active = growth percent below 10; inactive = the rest.
# Assays:
# Test in all cases: NCI-60 one-dose screen, 48 h (100 = growth as untreated, 0 = no growth, -100 = all killed)
# Details in all cases: 10 µM unless noted
# RPMI-8226 leukemia = system: RPMI-8226 leukemia
# OVCAR-8 ovarian = system: OVCAR-8 ovarian
# OVCAR-5 ovarian = system: OVCAR-5 ovarian
# OVCAR-4 ovarian = system: OVCAR-4 ovarian
# SK-OV-3 ovarian = system: SK-OV-3 ovarian
# IGROV1 ovarian = system: IGROV1 ovarian
# OVCAR-3 ovarian = system: OVCAR-3 ovarian
# HS 578T breast = system: HS 578T breast
# NCI/ADR-RES ovarian = system: NCI/ADR-RES ovarian
# SR leukemia = system: SR leukemia
SMILES,growth (RPMI-8226 leukemia),growth (OVCAR-8 ovarian),growth (OVCAR-5 ovarian),growth (OVCAR-4 ovarian),growth (SK-OV-3 ovarian),growth (IGROV1 ovarian),growth (OVCAR-3 ovarian),growth (HS 578T breast),growth (NCI/ADR-RES ovarian),growth (SR leukemia)
C=CC(=O)NC(=O)Nc1ccccc1Cl,21.4%,84.5%,111%,103%,87.3%,88.2%,68.7%,96.8%,–,–
NS(=O)(=O)c1ccc(CCN2C(=O)/C(=C\c3ccc(Cl)cc3)C=C2c2ccc(Oc3ccccc3)cc2)cc1,60.4%,71.4%,76.7%,87.5%,93%,78.8%,81.3%,98.8%,78.3%,–
CC(C(=O)O)N1C(N)=NNC1c1ccccc1O (stereo not given),–,90.2%,108%,76.3%,105%,70.9%,83%,91.1%,83.8%,72.2%
CC(C)(C)C(=O)/C=c1/[nH]c(=O)/c(=C/c2ccccc2O)s1,60%,66.9%,86.9%,67.3%,81.4%,50.1%,20.2%,71.7%,47.1%,–
COCCNC(C(=O)c1ccccc1)c1ccccc1 (stereo not given),98.4%,97.7%,95.1%,105%,101%,102%,104%,100%,107%,–
CCC1S/C(=N\N=C(/C)c2ccco2)N(c2ccccc2)C1=O (stereo not given),–,106%,105%,98.4%,135%,-17.1% (active),–,231%,–,92.4%
CN(C)c1ccc(/C=N/N=C(N)N)cc1,–,91.1%,116%,81.9%,82.5%,69.8%,66.3%,78.2%,50.5%,54.8%
COc1ccc(NC(=O)Nc2ccc(-c3ccc(OC)c(OC)c3)nc2C)cc1,–,47.4%,98%,29.5%,74.8%,77.1%,102%,40%,85%,57.3%
COc1ccc(/C=C/C(=O)c2ccc(Oc3ncnc4ccccc34)cc2)cc1OC,0.391% (active),85.1%,92.9%,70.4%,91.1%,33.5%,43.8%,88.5%,–,–
CC(C)C1(C(C)C)NC(=O)NC1=O,117%,110%,101%,107%,108%,99.4%,110%,92.6%,103%,–
O=C(Cn1c2ccccc2c2ccncc21)N/N=C\c1ccc2ccccc2c1,–,14.2%,75.2%,-11% (active),36%,43.1%,-37.1% (active),38.2%,27.2%,33.5%
O=c1[nH]ccc2nc(N3CCC(O)CC3)nc(Nc3cccc(C(F)(F)F)c3)c12,62.6%,45.3%,137%,91.4%,32.3%,71.2%,68.5%,80.2%,32.9%,–
O=C1/C(=C/c2cccc3cnccc23)Cc2cc(F)ccc21,–,96.1%,108%,77%,76.9%,85.9%,109%,109%,90.7%,84.6%
c1coc(CSc2ncnc3nc[nH]c23)c1,107%,90.3%,103%,99%,95.7%,97.1%,107%,106%,–,–
COc1ccc(-c2[nH]c3ccccc3c2/C=C(\C#N)S(=O)(=O)c2ccccc2)cc1,–,44.4%,32.2%,-14.3% (active),29.2%,32.7%,-35.7% (active),23.8%,0.134% (active),1.93% (active)
COc1cc(Nc2ncccc2C(=O)Nc2nc3ccc(F)cc3s2)cc(OC)c1OC,–,91.2%,105%,5% (active),91.7%,74.5%,55.6%,72.8%,67.2%,104%
COC(OC)C1(c2ccccc2)NC(=O)NC1=O (stereo not given),–,103%,122%,113%,102%,142%,126%,111%,116%,74.8%
O=C1COc2ccccc2C(=O)N1CCCCNc1ccccc1,–,–,107%,112%,84.8%,99.9%,105%,108%,94.6%,84.8%
NC(=NCCCOc1ccc(F)cc1)Nc1ccc(Cl)c(Cl)c1,–,88.6%,81.5%,59.9%,99.8%,45.9%,73.3%,65.7%,69.9%,52.1%
Nc1ncnc2c1c(-c1ccc(Oc3ccccc3)cc1)nn2C[C@@H]1SSC[C@H]1O,–,–,80.8%,50.2%,-8.06% (active),-10.3% (active),18.3%,16.9%,–,4.41% (active)
Nc1nc(Nc2ccc(OCc3cccc(F)c3)cc2)c2c(n1)[nH]c1ccc(O)cc12,-37.5% (active),-61.7% (active),0.474% (active),-62.2% (active),-1.21% (active),-21.8% (active),-86.4% (active),-21.9% (active),–,–
CCCCOc1nc2ccc(Cl)cc2cc1/C=C/C(=O)/C=C/c1ccc(OC)cc1,–,96.2%,122%,103%,110%,93.2%,98.2%,107%,107%,76.2%
COc1ccc(-c2ccc(NC(=O)Nc3ccc(Cl)c(C(F)(F)F)c3)c(C)n2)cc1,–,57.4%,89.1%,45.1%,68.1%,52.9%,27.6%,77%,49.8%,35.7%
COc1cc([C@@H]2c3cc4c(cc3C(OC3O[C@@H]5COC(C)O[C@H]5[C@H](O)[C@H]3O)C3COC(=O)[C@@H]32)OCO4)cc(OC)c1O (stereo not given in full),–,26.9%,–,88.3%,35%,65.4%,37.1%,59.3%,90.4%,-3.83% (active)
CN1C(=O)C2(NN=C(c3cccc4ccccc34)S2)c2ccccc21 (stereo not given),–,26.2%,50.2%,20%,26.5%,39.4%,40.2%,51.1%,29%,28.5%
C=C1C(=O)O[C@H]2[C@H]1CC/C(COC(=O)c1ccc3ccccc3c1)=C\CC[C@@]1(C)O[C@@H]21,–,-21.4% (active),-52.9% (active),-36.7% (active),82.6%,-75.1% (active),-93.1% (active),3.13% (active),-37.7% (active),-19.4% (active)
Fc1ccc(/C=N/n2c(-c3cc(Cl)cc(Cl)c3Cl)nn(CNc3ccc(Cl)nn3)c2=S)cc1,–,95.7%,89.9%,91.8%,90.2%,96.3%,–,108%,86.7%,79.7%
CCNc1ncnc2n[nH]nc12,–,99.6%,103%,94.7%,101%,111%,106%,103%,108%,94%
NC(N)=N/N=C/c1ccc([N+](=O)[O-])cc1,–,108%,99.1%,102%,108%,125%,117%,86.5%,78.5%,110%
